M1 antagonist: blocks the rat M1 muscarinic receptor response to acetylcholine; AID 628; P08482; hit rate 3.4% among 64,000; CHO-M1 cells, Fluo-4 calcium, ACh EC80 antagonist mode; hits give low values; B-score at 10 µM;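 active = calcium fluorescence response, raw or row-and-column corrected B-score, differing from the plate sample mean either way at a set confidence level, mostly lower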
FXIa mix inh: blocks human factor XIa in pooled compound mixtures | purified FXIa, fluorogenic substrate | inhibition, % at 5 µM | hit rate 0.19% among 62,000 | P03951;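 note: each value is inhibition by a whole ten-compound pool holding the compound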
FXIIa mix inh: blocks human factor XIIa in pooled compound mixtures | AID 684 | purified FXIIa, fluorogenic substrate | hit rate 0.2% among 62,000 | inhibition, % at 5 µM
Target sequence (P00748 20-372 limits assumed): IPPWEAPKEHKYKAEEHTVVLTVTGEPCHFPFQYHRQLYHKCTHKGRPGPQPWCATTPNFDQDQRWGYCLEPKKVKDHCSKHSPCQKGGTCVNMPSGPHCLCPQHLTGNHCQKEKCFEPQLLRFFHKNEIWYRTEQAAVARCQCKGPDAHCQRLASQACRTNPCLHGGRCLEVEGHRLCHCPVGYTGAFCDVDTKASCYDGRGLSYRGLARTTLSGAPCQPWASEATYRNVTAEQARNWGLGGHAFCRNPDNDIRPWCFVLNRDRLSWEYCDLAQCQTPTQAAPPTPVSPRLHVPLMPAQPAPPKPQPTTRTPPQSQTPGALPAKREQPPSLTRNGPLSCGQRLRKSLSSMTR
Target sequence (P00748 373-615 limits assumed): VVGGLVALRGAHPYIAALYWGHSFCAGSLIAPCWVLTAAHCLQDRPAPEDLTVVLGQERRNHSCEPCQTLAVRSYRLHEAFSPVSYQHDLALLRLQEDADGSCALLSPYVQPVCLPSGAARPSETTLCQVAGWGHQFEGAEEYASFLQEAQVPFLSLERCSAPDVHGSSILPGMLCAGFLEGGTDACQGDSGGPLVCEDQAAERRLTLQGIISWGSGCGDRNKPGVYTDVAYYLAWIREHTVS
hDAT+cocaine: modulates human dopamine transporter uptake under cocaine | Q01959 | LLC-PK1 hDAT cells, [14C]-dopamine uptake with cocaine IC80; actives deviate in either direction | B-score at 10 µM | hit rate 1.3% among 110,000 | AID 449768;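 active = Z score or B-score, a plate-position-corrected score, falls beyond the plate's 99.7% confidence bounds, in either direction; inactive = both scores lie inside the 99.7% bounds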
M1 agonist: M1 muscarinic receptor agonism; CHO-M1 cells, Fluo-4 calcium fluorescence, agonist mode; hits give high values; B-score at 10 µM; hit rate 3% among 64,000;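 active = fluorescence rise, raw or as B-score row- and column-corrected plate score, outside the 99.7% band of its plate's samples, either direction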
D1 mod: allosterically modulates the human D1 dopamine receptor; P21728; HEK293 D1, CRE-luciferase, dopamine EC30 potentiation; actives deviate in either direction; B-score at 10 µM; hit rate 5.9% among 58,000;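 active = luminescence count or its row- and column-corrected plate score outside the 99.7% band of the plate's sample wells, on either side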
M1 antag conf: confirmation of rat M1 muscarinic receptor antagonists | shares compounds with M1 antagonist | CHO-M1 cells, Fluo-4 calcium, ACh EC80 antagonism; hits give low values | calcium response (max-min fluorescence) at 10 µM | hit rate 43% among 1,700;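 active = calcium response below the same-plate mean of wells given acetylcholine alone at its 80%-effect dose, minus 3 SD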
mGluR4 antag: acts on human mGluR4 in M1 antagonist selectivity test. shares compounds with M1 antagonist. CHO-mGluR4 calcium flux, Fluo-4 fluorescence, glutamate EC80; hits give low values. fluorescence response (max-min) at 10 µM. hit rate 0.9% among 1,700;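 active = fluorescence response below the plate's average for near-maximal glutamate wells, less 3 SD of those wells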;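 note: raw unnormalized fluorescence span taken in the window right after glutamate addition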
Large screens that a line does not name were inactive (follow-up assays come after a bar, where shown). The list is not random: actives were taken first. Their share in the collection is about 7.4%. Cut-off read from the data, not from the text of the source, unless noted: active = inhibition above about 20% (passing the limit was not always enough); inactive = the rest.

COC(=O)c1[nH]c2ccccc2c1NC(=O)CCN1CCN(C2CCCCC2)CC1	M1 antagonist -3.7 | M1 antag conf 389 | mGluR4 antag inactive
CC(=O)Nc1cccc(NC(=O)CSc2nnc(Cc3cccn3C)n2CCc2ccccc2)c1	M1 antagonist -1.9 | M1 antag conf inactive | mGluR4 antag inactive
O=C(CN1CCCC1)N1c2ccccc2Sc2ccccc21	M1 antagonist -19 | M1 antag conf inactive | mGluR4 antag inactive
Cc1nc(N2CCN(C(=O)c3ccco3)CC2)c2c3c(sc2n1)CCC3	M1 antagonist -3.1 | M1 antag conf inactive | mGluR4 antag inactive
Cc1ccc(C(C(=O)NC2CCCC2)N2CCCCC2)cc1 (configuration not stated)	M1 antagonist -3.5 | M1 antag conf 468 | mGluR4 antag inactive
CCN(CC)C(=O)c1ccc(COc2ccccc2Cl)cc1	none (no result: M1 antagonist, FXIa mix inh, FXIIa mix inh, M1 agonist, D1 mod)
Cc1ccc2nc(NC3=NCN(Cc4cccnc4)CN3)nc(C)c2c1	none (no result: hDAT+cocaine, D1 mod)
C=CC(C)Sc1nc2c(c(=O)n(C)c(=O)n2C)n1Cc1ccccc1Cl (configuration not stated)	M1 antagonist -4.5 | M1 antag conf inactive | mGluR4 antag inactive
O=C(c1ccco1)N1CCN(C(=O)c2cc3c(=O)oc4ccccc4c3s2)CC1	none (no result: M1 antagonist, M1 agonist)
Cc1ccc(S(=O)(=O)N(Cc2cc3cc4c(cc3[nH]c2=O)OCCO4)CC2CCCO2)cc1 (configuration not stated)	none
CCOC(=O)c1c(NC(=O)c2nc3n(n2)C(C(F)F)CC(C)N3)sc2c1CCCC2 (configuration not stated)	M1 antagonist -5.7 | M1 antag conf inactive | mGluR4 antag inactive
CCOC(=O)CCc1cccc2c1CCC2=O	none
COC(=O)c1sc(S(=O)(=O)N2CCC(C)CC2)c(C(=O)OC)c1C	none
O=C(Nc1cnc2ccccc2c1)c1ccncc1	none (no result: D1 mod)
CN(C(=O)c1ccccn1)c1nnc(-c2ccncc2)s1	none (no result: hDAT+cocaine)
COc1cccc(Cn2c(Oc3cccc(C)c3)nc3c2c(=O)n(C)c(=O)n3C)c1	none
Cc1nonc1NC(=O)OCCN1CCOC1=O	none (no result: M1 antagonist, M1 agonist, D1 mod)
CC(=Nc1cccc(C)c1)c1sc2ccccc2c1O	none (no result: M1 antagonist, FXIa mix inh, FXIIa mix inh, M1 agonist, D1 mod)
C/C(=N\N1CCN(C2c3ccccc3-c3ccccc32)CC1)c1ccncc1	none (no result: M1 antagonist, FXIa mix inh, FXIIa mix inh, M1 agonist, D1 mod)
O=C(Nc1ccc2snnc2c1)N1CCN(c2ccccc2)CC1	none
COc1ccc(OC(C)C(=O)N2CCN(c3ccccn3)CC2)cc1 (configuration not stated)	none (no result: hDAT+cocaine)
CC1(C)CN=C(NC2CCCCC2)S1	M1 antagonist -4.8 | M1 antag conf 459 | mGluR4 antag inactive
CC1CCCC(C)N1CC(O)COc1ccc(Cl)cc1 (configuration not stated)	M1 antagonist -3.2 | M1 antag conf 501 | mGluR4 antag inactive
CCOC(=O)CSC1=C(C#N)C(c2ccc3c(c2)OCO3)CC(=O)N1 (configuration not stated)	none
CC(C)c1ccc(N2C(=O)[C@@H]3Cc4ccccc4CN3C2=O)cc1	M1 antagonist -1.3 | M1 antag conf inactive | mGluR4 antag inactive
Cc1cccc(S(=O)(=O)c2c(N)n(/N=C/c3ccco3)c3nc4ccccc4nc23)c1	none
NCCCC(=O)N1c2ccccc2Sc2ccccc21	M1 antagonist -13 | M1 antag conf 59 | mGluR4 antag inactive
COc1ccccc1CNS(=O)(=O)c1cccc(S(=O)(=O)N2CCOCC2)c1	M1 antagonist -4.7 | M1 antag conf inactive | mGluR4 antag inactive
Cn1c(=O)c2c(SCc3cccnc3)nc(CC(C)(C)C)nc2n(C)c1=O	none (no result: D1 mod)
O=c1[nH]c2cc3c(cc2cc1CN(CC1CCCO1)S(=O)(=O)c1ccc(Cl)cc1)OCCO3 (configuration not stated)	M1 antagonist -4.2 (no result: D1 mod) | M1 antag conf inactive | mGluR4 antag inactive
CCCN(CCC)CCCNC(=O)c1ccc2c(c1)N(CC)C(=O)c1ccccc1S2=O (configuration not stated)	M1 antagonist -4.2 | M1 antag conf 328 | mGluR4 antag inactive
O=C(NCC1CCCO1)c1ccc2c(=O)n(CCc3ccccc3)c(=O)[nH]c2c1 (configuration not stated)	none
CCn1c(C(=O)NCCCN2CCc3ccccc3C2)cc2sccc21	M1 antagonist -3.6 (no result: D1 mod) | M1 antag conf 492 | mGluR4 antag inactive
COc1ccc(-c2noc(CCC(=O)NCCCN3CCC(C)CC3)n2)cc1	none
Clc1ccsc1-c1ccc2ccccc2n1	none (no result: M1 antagonist, FXIa mix inh, FXIIa mix inh, M1 agonist, D1 mod)
CCN1CCN(CCCNC(=O)c2cc3sccc3n2CC)CC1	M1 antagonist -1.6 | M1 antag conf inactive | mGluR4 antag inactive
CC(=O)OC(C(=O)NCc1ccco1)c1cccnc1 (configuration not stated)	M1 antagonist -1 | M1 antag conf inactive | mGluR4 antag inactive
Cc1ccc(CN2CCN(c3ccccn3)CC2)s1	none (no result: M1 antagonist, FXIa mix inh, FXIIa mix inh, M1 agonist, D1 mod)
O=C(CC1Oc2ccccc2NC1=O)NC1CC1 (configuration not stated)	M1 antagonist -3.9 (no result: hDAT+cocaine) | M1 antag conf inactive | mGluR4 antag inactive
CC1CCN(C(C(=O)Nc2ccc3c(c2)OCO3)c2ccccc2)CC1 (configuration not stated)	none
CC(C)N1CC=C2C(C#N)=C(N)C(C#N)(C#N)[C@H](c3ccoc3)[C@H]2C1	none (no result: M1 antagonist, FXIa mix inh, FXIIa mix inh, M1 agonist, D1 mod)
Cc1cc(NC(=O)CSc2nnc(C)c(=O)[nH]2)no1	M1 antagonist -2.3 | M1 antag conf inactive | mGluR4 antag inactive
CCOc1ccc(C2=Nn3c(nnc3-c3ccccn3)SC2)cc1	M1 antagonist -3.2 (no result: FXIa mix inh, FXIIa mix inh, D1 mod) | M1 antag conf inactive | mGluR4 antag inactive
Cc1nc(NC2=NCN(CC3CCCO3)CN2)nc2ccccc12 (configuration not stated)	M1 antagonist -8.9 (no result: hDAT+cocaine) | M1 antag conf 108 | mGluR4 antag inactive
CCc1nnc(NC(=O)[C@@H]2CCCN2S(=O)(=O)c2ccc3c(c2)OCCO3)s1	none (no result: M1 antagonist, FXIa mix inh, FXIIa mix inh, M1 agonist, D1 mod)
CCNC(=O)NC(=O)COC(=O)CNC(=O)COc1ccccc1	none (no result: D1 mod)
O=S(=O)(c1ccc2c(c1)OCCO2)N1CCC(O)(c2ccc(Cl)cc2)CC1	M1 antagonist -8.7 | M1 antag conf 475 | mGluR4 antag inactive
CCOC(=O)c1cc(NC(=O)N(C(C)C)C(C)C)c(C)nc1C	none (no result: M1 antagonist, FXIa mix inh, FXIIa mix inh, M1 agonist, D1 mod)
O=C(/C=C/c1cc2c(cc1Br)OCO2)NCc1ccc(F)cc1	none (no result: M1 antagonist, FXIa mix inh, FXIIa mix inh, M1 agonist, D1 mod)
O=c1c2ccccc2[nH]c(=S)n1CCCN1CCN(C2CCCCC2)CC1	M1 antagonist -2.3 | M1 antag conf 485 | mGluR4 antag inactive
